MARV entry inh: blocks Marburg virus binding to or entry into cells | Marburg virus pseudotyped entry inhibition, cell reporter | hit rate 1.8% among 300,000 | AID 540276 | Potency, µM (top dose mostly 37.8 µM), without a hit: at the highest dose activity change, negative = inhibition, actives largely listed as inhibitors; calls by dose curve; tested in HEK293 cells; note: potency is the fitted concentration of half-maximal effect; % is set by controls: 0 for no effect and ±100 for the full control effect
Shiga toxin inh: Shiga toxin inhibition; Vero cells, Shiga toxin protein synthesis inhibition reporter; hit rate 9.2% among 290,000; AID 2315; inhibition, % at 38.7 µM; in the data active = inhibition mostly above about 28%, no sharp cut-off; inactive = mostly below about 43%; note: 0% is about no effect
LASV entry inh: inhibitors of Lassa virus binding or cell entry; Lassa virus pseudotype entry inhibition, cell reporter; Potency, µM (top dose mostly 37.9 µM), without a hit: at the highest dose activity change, negative = inhibition, usual class: inhibitors; hit rate 1.2% among 300,000; AID 540256; calls by dose curve; tested in HEK293 cells; note: potency is the fitted concentration of half-maximal effect; % is set by controls: 0 for no effect and ±100 for the full control effect; nearly all actives have a fitted effect of over 50% in size
Cycloheximide cs: counter-screen hit for Shiga toxin inhibitors, cycloheximide | cell reporter, cycloheximide protein synthesis inhibition counterscreen | max response, % | hit rate 12% among 300,000 | AID 2314; in the data active = max response mostly above about 13%, no sharp cut-off; inactive = mostly below about 14%; note: read at 38.3 µM for the half of the compounds with a filed dose; 0% is about no effect
FMDV inh: blocks foot and mouth disease virus; hit rate 1.2% among 410,000; FMDV antiviral cell-based qHTS; Potency, µM (doses to about 57.9 µM), for the others: top-dose activity change, negative = inhibition, usual class: inhibitors; calls by dose curve; tested in HEK293T cells; note: read-out not given here; potency is the fitted concentration of half-maximal effect; % is set by controls: 0 for no effect and ±100 for the full control effect; nearly all actives have a fitted effect of over 45% in size
HCV inh: inhibitors of hepatitis C virus infection | Potency, µM (doses to about 41.8 µM), without a hit: at the highest dose activity change, negative = inhibition, actives largely listed as inhibitors | hit rate 3.4% among 340,000 | AID 651820 | Huh7.5.1 HCVcc-Cre infection, luciferase reporter, 44 h; active = well fitted inhibition curve with a large enough effect; inconclusive = small, poorly fitted or top-dose-only effect, or another doubt; inactive = no such curve, though single readings can be large or run the other way; note: potency is the fitted concentration of half-maximal effect; % is set by controls: 0 for no effect and ±100 for the full control effect
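A cell-based infection assay in which seeded cells (1,000 per well) receive test compound after 4 h, are inoculated with HCVcc-Cre at approximately 0.5 moi, and are incubated 44 h before luminescence detection.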
An asterisk follows results filed as active; ? = inconclusive; / = not tested or not shown; [ ] = remark or other dose. Shown are actives, neighbours in structure and some others; about 13% of the full set was active somewhere.

SMILES	MARV entry inh	Shiga toxin inh	LASV entry inh	Cycloheximide cs	FMDV inh	HCV inh
O=C(C[n+]1cccc(CNC(=O)c2ccc(OC(F)F)cc2)c1)Nc1ccc(SC(F)F)cc1	?	9.4	0.0%	2.5	-7.5%	?
O=C1CCC(=O)N1OCCOc1ccc(Cl)c2ccccc12	12.1%[46.1 µM]	13.1	7.2%[46.1 µM]	15.7	19.2%	6.0%
COc1cc(OC)cc(-c2nnc(SCC(=O)N(C(C)C)C(C)C)o2)c1	-19.9%	-4.0	-26.7%	-2.4	-5.6%	-9.3%
Cc1ccc(NC(NC(=O)c2cccnc2)C(Cl)(Cl)Cl)cc1 (centres undefined)	15.8µM*	-8.8	-0.2%	1.2	?	1.7%
Cc1ccc2c(c1)nnn2C1CCN(S(=O)(=O)c2ccc(C(=O)N3CC(C)CC(C)C3)cc2)CC1 (centres undefined)	-25.1%	13.6	?	-2.1	0.0%	-16.0%
Cc1cc(S(=O)(=O)NCCc2ccccc2)c(C)s1	7.1%	-9.9	-3.4%	-0.4	66.1%	?
N#Cc1cnc2nc(SCc3ccccc3)nn2c1	?	70.1*	?	35.0*	1.9%	7.5%
C#CCn1cccc(C(=O)Nc2ccc(OC)cc2)c1=O	/	46.1*	/	18.4*	28.4%	-16.3%
Cc1nc(SCC(=O)Nc2cc(Cl)ccc2[N+](=O)[O-])nc(C)c1C	4.5%	-12.9	22.2%	-1.0	?	9.5%
CC(=O)Nc1ccc(NC(=O)/C=C/c2ccc3c(c2)OCO3)cc1	-29.5%[46.1 µM]	22.8	-10.1%	31.8*	10.4%	?
CC(C)c1ccc(C(=O)Nc2ccc(CN3CCOCC3)cc2)cc1	?	54.5*	-14.2%[46.1 µM]	23.4*	-5.6%	?
Cc1cc(-c2cccs2)n[nH]1	4.3%	28.5	2.2%	13.8	0.5%	5.7%
COCCn1c(C)cc(C(=O)COC(=O)C23CC4CC(CC(O)(C4)C2)C3)c1C	?	57.1*	?	38.0*	-50.9%	12.0%
CC(=O)c1cc(NC(=O)c2ccc(C)cc2)c(=O)oc1C	?	71.7*	26.5%	28.0	14.1%	9.8%
O=C(CC1S/C(=N/N=C2CCCCCC2)NC1=O)Nc1ccccc1C(F)(F)F (centres undefined)	-0.9%[46.1 µM]	-4.4	/	3.8	-22.6%	-19.1%
COC(=O)CNc1c(-c2ccccn2)nc2ccc(Br)cn12	29.0%	48.5*	5.8%	36.1*	34.0%	2.5%
CC(=O)n1nc(-c2ccc(C)cc2)nc1NCc1ccco1	16.9%[46.1 µM]	100.6*	-22.6%	63.1*	63.6%	-0.1%
COc1ccc2c(-c3ccc(S(N)(=O)=O)cc3)c(-c3ccc(S(C)(=O)=O)cc3)sc2c1	/	/	/	/	-4.7%	25.1µM*
COc1ccc2cc(-c3ccon3)ccc2c1	?	107.1*	-15.0%[46.1 µM]	31.8*	41.6%	-4.4%
CCCC(C)c1nnc(NC(=O)CCS(=O)(=O)c2ccccc2)s1 (centres undefined)	7.6%[46.1 µM]	-13.7	/	-2.4	?	-4.0%
COc1ccc(OC)c(-c2nnc3n(CCc4ccccc4)c(=O)c4ccccc4n23)c1	-9.2%[46.1 µM]	/	-8.7%[46.1 µM]	/	-6.9%	/
CCN1C(=O)c2ccccc2Sc2ccc(NC(=O)Cc3ccc(OC)c(OC)c3)cc21	/	/	?	/	-17.8%	/
Cc1cc(C)cc(N(C(=O)CNS(=O)(=O)c2ccccc2)C(C(=O)NCc2ccccc2)c2ccc(C)o2)c1 (centres undefined)	?	5.9	11.6µM*	4.7	-9.5%	23.1%
O=c1sc2ccccc2n1COc1ccccc1	0.5%	47.8	28.0%	14.6	25.2%	19.6%
CCOc1ccc(/C=C/c2nc(C#N)c(NCCc3ccccc3)o2)cc1	?	/	-6.2%[46.1 µM]	/	0.0%	/
SMILES	MARV entry inh	Shiga toxin inh	LASV entry inh	Cycloheximide cs	FMDV inh	HCV inh
COc1ccc(NC(=O)c2oc3ccccc3c2NC(=O)C(C)(C)C)cc1	-2.0%	15.9	-5.9%	12.1	-0.2%	?
CCC1(c2ccc(F)cc2)NC(=O)N(CC(=O)N2CCc3ccccc32)C1=O (centres undefined)	/	/	/	/	3.2%	-16.3%
Cc1cc(C(=O)COC(=O)C23CC4CC(CC(O)(C4)C2)C3)c(C)n1-c1c(C)n(C)n(-c2ccccc2)c1=O	-5.4%	-10.8	-1.4%	-2.4	5.5%	?
N#Cc1nc(-c2cccs2)oc1NCc1ccc(Cl)cc1	-3.2%	9.4	0.7%	10.4	11.6%	10µM*
NC(=O)c1cc(-c2ccccc2)nc(N2CCCCCC2)n1	-18.2%	-9.7	-11.9%	4.3	-25.0%	1.8%
COc1cc(OC)c(C(=O)O/N=C(\N)c2ccccn2)cc1OC	/	78.4*	/	14.4*	56.5%	-9.8%
C=CCSc1nn2c(=O)c3ccccc3nc2s1	14.0%	48.2*	?	35.2*	22.2%	-7.3%
O=S1(=O)N=C(c2ccccc2)c2ccccc21	14.4%[46.1 µM]	/	-0.4%[46.1 µM]	/	5.8%	-15.5%
Cc1ccc(OCCn2ncc3ccccc3c2=O)c(C)c1	4.8%	25.9	/	14.8*	19.6%	-24.8%
CCn1cc(C(C)NC(=O)Nc2ccc3c(c2)OCO3)c(C)n1 (centres undefined)	1.5%[46.1 µM]	15.9	3.9%	5.8	26.9%	-7.9%
Cc1ccc(NC(=O)COC(=O)Cc2csc(-c3cccc(F)c3)n2)cc1C	?	12.3	-3.6%	1.2	-7.9%	10.9%
Cc1ccc(-c2noc(CCC(=O)N(C)c3ccccc3F)n2)cc1	19.3%[46.1 µM]	/	?	/	-12.6%	/
COc1ccc(-c2ccc3c(N)c(C(=O)Nc4cc(F)ccc4C)sc3n2)cc1	?	/	4.5%[46.1 µM]	/	0.0%	/
Cc1ccc(C(=O)Nc2cccnc2)cc1Cl	11.7%	40.5*	19.3%	26.5*	0.0%	-11.8%
Cc1ccc(-c2cc(C(=O)N3CCN(c4ccccc4O)CC3)c3ccccc3n2)cc1	?	/	?	/	13.9%	-13.8%
COC(=O)c1ccc(NC(=S)NCc2ccco2)cc1	-28.6%[46.1 µM]	28.7	-25.7%	11.8	39.4%	-17.6%
COc1cccc(NC(=O)c2ccc(NCCCN3CC(C)CC(C)C3)c([N+](=O)[O-])c2)c1 (centres undefined)	-26.8%[46.1 µM]	-6.9	5.3%	-4.0	-17.5%	7.94µM*
CC(C)(C)c1ccc(-c2noc(CCC(=O)NCC3CCCO3)n2)cc1 (centres undefined)	?	55.1	?	43.2*	-20.6%	?
O=C(O)c1cc(-c2ccc(-c3ccc(F)cc3)o2)nc2ccccc12	/	30.5*	/	36.6	28.9%	24.0%
Cc1cccc(CS(=O)(=O)Cc2ccc(C(=O)O)o2)c1	16.4%[46.1 µM]	-23.8	1.6%	5.0	-14.1%	13.6%
CN(C)c1ccc(N/C=C/C(=O)c2ccc(F)cc2)cc1	?	63.1*	?	64.5*	-18.7%	-3.9%
CCOC(=O)c1[nH]c(C)c(C(=O)OCC(=O)NC(C)c2ccc(F)cc2)c1C (centres undefined)	/	/	/	/	-9.8%	?
COc1ccccc1NC(=O)C/C(C)=N/NC(=O)c1ccccn1	?	63.2*	?	33.4*	40.8%	15.3%
COc1ncc2nc(-c3cc(F)cc(F)c3)c(=O)n(C[C@H]3CCCO3)c2n1	/	/	/	/	-2.2%	/
O=[N+]([O-])c1ccc(COc2cccc3cccnc23)cc1	4.4%	142.7*	?	67.9*	31.9%	-17.0%

Screening data deposited in PubChem by National Center for Advancing Translational Sciences (NCATS).
